Source: PubChem BioAssay AID1672 (Johns Hopkins Ion Channel Center, 2009)
The whole screen tested about 310,000 compounds, of which about 2,600 (0.84%) were called active. What follows is part of a selection rich in actives, with near analogues and random picks from the rest. A number with no mark means an inactive call.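 Rule for the calls: active = fluorescence ratio B-score at or below minus 3 SD of library scores, with starting-brightness B-score within 2 SD (cut at about -4.2 in these data); inactive = the rest.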

Biological target: Inward rectifier potassium channel 2 (Mus musculus) (UniProt P35561)
Assay: blocks the mouse Kir2.1 inward-rectifier potassium channel (AID 1672);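 note: channel flux triggered by added potassium and thallium sulfate stimulus; B-score of peak minus minimum fluorescence over baseline after thallium stimulus; more negative B-score means stronger Kir2.1 block with less thallium influx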
Settings: HEK293-Kir2.1, FluxOR thallium flux fluorescence; at 10 µM; hits give low values

Sequence of Inward rectifier potassium channel 2 (Mus musculus) (P35561 whole entry, looked up): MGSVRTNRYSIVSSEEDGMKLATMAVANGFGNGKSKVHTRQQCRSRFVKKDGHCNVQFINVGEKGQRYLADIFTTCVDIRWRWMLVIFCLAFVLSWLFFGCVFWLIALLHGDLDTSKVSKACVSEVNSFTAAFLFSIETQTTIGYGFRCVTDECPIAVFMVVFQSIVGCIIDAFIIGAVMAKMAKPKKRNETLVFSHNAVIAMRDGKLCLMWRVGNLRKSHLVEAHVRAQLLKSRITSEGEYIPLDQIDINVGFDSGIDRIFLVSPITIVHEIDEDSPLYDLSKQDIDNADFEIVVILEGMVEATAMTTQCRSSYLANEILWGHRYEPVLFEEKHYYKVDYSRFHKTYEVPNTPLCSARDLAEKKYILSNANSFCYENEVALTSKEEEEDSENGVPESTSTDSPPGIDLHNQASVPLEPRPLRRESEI

`O=C1CC2(CCN(C(=O)COc3ccc(F)cc3)CC2)Oc2ccccc21` was tested. Which B-score did it give?
The B-score was -0.48.

With `Cc1ccc(NC(=S)N(CCCN2CCCC2)Cc2cccn2Cc2ccc(Cl)cc2)cc1` as the molecule, how does the B-score read?
Its B-score is -8.85 (active).

With `COc1ccc(CC(=O)NC(C)CCc2ccccc2)cc1` (configuration not stated) as the molecule, how does the B-score read?
Its B-score is -1.96.

Which B-score does the source give for `COc1cccc(CN(C)CC2CCCN(CCc3ccc(Cl)cc3)C2)c1OC` (configuration not stated) here?
The B-score was -8.2 (active).

With `Cc1nc2c(c(C)nn2-c2ccccc2)c(C)c1C` as the molecule, how does the B-score read?
The B-score was -0.74.

With `CC(NC(=O)c1ccc(N2CCNCC2)c([N+](=O)[O-])c1)C12CC3CC(CC(C3)C1)C2` (configuration not stated) as the molecule, how does the B-score read?
The B-score was -8.06 (active).

How did the B-score turn out when `COc1cccc(CN(C)CC(=O)NCc2ccccc2Cl)c1OC` was run?
The B-score was -3.73.

`O=C(NC1CCCCC1)c1ccc(-c2ccc(Cl)cc2)o1` was tested. Which B-score did it give?
The B-score was 1.25.

With `COCC(C)NCc1cc(Br)ccc1OC` (configuration not stated) as the molecule, how does the B-score read?
The B-score was 1.7.

How did the B-score turn out when `CCCCCN(C(=O)CCC(=O)OCCOc1ccc(OC)cc1)c1c(N)n(CCCC)c(=O)[nH]c1=O` was run?
Its B-score is 0.11.

With `COc1ccc(S(=O)(=O)N2CCCCC2)cc1NC(=O)COc1ccccc1` as the molecule, how does the B-score read?
Its B-score is 0.95.

With `COc1cccc(CNC(=O)C(=O)NCCC2CCCCN2S(=O)(=O)c2ccc(C)cc2)c1` (configuration not stated) as the molecule, how does the B-score read?
Its B-score is -0.02.

For `COc1ccc(CCNC(=O)C(=O)NCC2CCCN2S(=O)(=O)c2cccs2)cc1OC` (configuration not stated), which B-score is on record?
The B-score was -0.91.

`COc1ccc(CCN=C2SCC(=O)N2C)cc1OC` was tested. Which B-score did it give?
Its B-score is 0.11.

Which B-score does the source give for `CCOC(=O)CN1C(=O)C(=O)c2cc(C)ccc21` here?
Its B-score is -1.78.

For `CC1CCc2[nH]c3ccc(C(=O)N(C)CC(=O)Nc4cccc(F)c4)cc3c2C1` (configuration not stated), which B-score is on record?
The B-score was -0.84.

With `CCOc1ccc(C(C)=O)cc1COC(=O)CN1C(=O)NC2(CCCC2)C1=O` as the molecule, how does the B-score read?
Its B-score is -1.53.

`COc1ccccc1OCCNCC(O)COc1cccc2[nH]c3ccccc3c12` (configuration not stated) was tested. Which B-score did it give?
The B-score was -4.77 (active).

With `Cc1ccc(SCCN2C(=O)NC(C)(C)C2=O)cc1` as the molecule, how does the B-score read?
Its B-score is 0.51.

How did the B-score turn out when `Cc1cc2oc(=O)cc(CN3CCN(Cc4ccccc4)CC3)c2cc1C` was run?
The B-score was -2.25.

For `Cc1cccc(NC(=O)c2ccc(S(=O)(=O)N(C)CC3CCCO3)cc2)c1C` (configuration not stated), which B-score is on record?
Its B-score is 1.86.

`O=C(O)C1C2C=CC(C2)C1C(=O)NCc1ccccc1` (configuration not stated) was tested. Which B-score did it give?
The B-score was -0.26.
